D1 allo mod: D1 dopamine receptor (human) allosteric modulation | B-score at 10 µM | P21728 | AID 641 | HEK293 D1, CRE-luciferase, dopamine EC30 potentiation; actives deviate in either direction | 5.9% of 58,000 active;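 active = luminescence count or its row- and column-corrected plate score outside the 99.7% band of the plate's sample wells, on either side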
DAT uptake mod: human DAT dopamine uptake with cocaine, either direction | Q01959 | 1.3% of 110,000 active | B-score at 10 µM | LLC-PK1 hDAT cells, [14C]-dopamine uptake with cocaine IC80; actives deviate in either direction;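 active = Z score or B-score, a plate-position-corrected score, falls beyond the plate's 99.7% confidence bounds, in either direction; inactive = both scores lie inside the 99.7% bounds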;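 note: scored against the spread of the other compound wells on the same plate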
CYP2C19 inh: inhibitors of human CYP2C19 | inhibition, % at 5 µM | 21% of 96,000 active | CYP2C19 Supersomes, luciferin-H EGE luminescence, 30 min;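 active = CYP2C19 inhibition above a set limit at 5 µM in the primary screen, cut at about 50% in these data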;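 note: plate controls were negative control wells for no effect and 2.5 mM tranylcypromine positive control for full effect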
CYP2C19 act: activators of human cytochrome P450 2C19. P33261. recombinant CYP2C19, luciferin-H EGE luminescence; active compounds read high; 0 = fully inhibited enzyme, 1 = untreated enzyme. activation factor at 5 µM. 96,000 tested, under 10 active. AID 1025;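 active = activation factor of at least 2 at 5 µM in the primary screen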;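 note: 0 = wells with 2.5 mM tranylcypromine and 1 = vehicle-only wells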
CYP2C9 activ: CYP2C9 (human) activation | P11712 | recombinant CYP2C9, luciferin-H conversion, luminescence; active compounds read high; factor 1 = untreated enzyme, 0 = blocked | activation factor at 5 µM | 1.4% of 96,000 active | AID 1024;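 active = activation factor of 2 or more for CYP2C9 at a 5 µM dose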;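 note: 0 = sulfaphenazole-blocked wells and 1 = vehicle-only wells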
Target sequence (P11712 whole entry, looked up): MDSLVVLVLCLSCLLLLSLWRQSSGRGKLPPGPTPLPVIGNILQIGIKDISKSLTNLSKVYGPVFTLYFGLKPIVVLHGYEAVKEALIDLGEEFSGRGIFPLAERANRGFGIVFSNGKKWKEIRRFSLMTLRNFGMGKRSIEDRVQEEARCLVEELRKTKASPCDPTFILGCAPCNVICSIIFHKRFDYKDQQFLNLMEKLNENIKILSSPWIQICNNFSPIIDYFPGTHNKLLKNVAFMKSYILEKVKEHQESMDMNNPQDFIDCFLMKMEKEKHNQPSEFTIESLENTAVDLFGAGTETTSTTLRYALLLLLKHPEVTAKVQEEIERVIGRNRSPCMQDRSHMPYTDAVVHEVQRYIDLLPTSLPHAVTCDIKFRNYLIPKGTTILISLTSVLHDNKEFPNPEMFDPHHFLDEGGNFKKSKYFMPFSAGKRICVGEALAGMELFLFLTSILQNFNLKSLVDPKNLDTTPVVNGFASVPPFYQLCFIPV
CYP2C9 inh: human CYP2C9 inhibition; P11712; CYP2C9 Supersomes, luciferin-H conversion, luminescence; inhibition, % at 5 µM; 20% of 96,000 active; AID 777;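 active = blocking of liver enzyme CYP2C9 beyond about 50% at 5 µM, limit read from the data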
* hit, by the source's call; nt = no result shown. An excerpt weighted towards active compounds, which were near 28% of everything screened.

SMILES	D1 allo mod	DAT uptake mod	CYP2C19 inh	CYP2C19 act	CYP2C9 activ	CYP2C9 inh
COc1ccc(CNC2CCCCC2C)c(OC)c1 (stereo not drawn)	-0.142	1.04	62.4*	0.4	0.9	6.9
COc1ccccc1N1CCN(C(=O)C2CC=CCC2C(=O)O)CC1 (stereo not drawn)	-1.96	-0.131	3.9	1	1.1	-9.6
CC1Cc2ccccc2N1C(=O)Cn1c(=O)oc2cc(S(=O)(=O)N3CCCCC3)ccc21 (stereo not drawn)	0.52	1.21	52.5*	0.5	0.4	64.9*
CN1CCN(c2ccc(Cl)cc2NC(=O)c2ccc(S(=O)(=O)N(C)C)cc2)CC1	nt	0.412	6.5	0.9	0.9	12.2
O=C(NCC1CCCO1)C1C2C=CC3(CN(Cc4cccs4)C(=O)C13)O2 (stereo not drawn)	-0.0613	-2.37	3.4	1	0.8	17.3
CN(C)C(=O)Cn1nc(-c2ccccc2)c2ccccc2c1=O	0.412	-0.537	22.3	0.8	1	4.5
Cc1noc(C)c1-c1ccc2nc[nH]c(=O)c2c1	nt	0.251	nt	nt	nt	nt
Cc1ccccc1N(CC(=O)N/N=C/c1cc(C)n(-c2ccccc2C)c1C)S(C)(=O)=O	nt	-2.69*	9.6	0.9	0.4	58.1*
C/C(=N\NC(=O)C1CC1c1ccccc1)c1cccs1 (stereo not drawn)	nt	-1.53	88.2*	0.1	0.5	51.4*
CCNS(=O)(=O)c1ccc(CCC(=O)Nc2cc(Cl)ccc2Oc2ccccc2)cc1	nt	0.144	64.3*	0.4	0.2	82.0*
O=C(NCCOC12CC3CC(CC(C3)C1)C2)c1cccc(Br)c1	nt	0.018	71.7*	0.3	0.7	29.5
Oc1c(C(c2ccccc2)N2CCCCC2)sc2ncnn12 (stereo not drawn)	-0.12	0.302	nt	nt	nt	nt
COc1cc(C2C(C(=O)c3cccs3)=C(O)C(=O)N2Cc2ccco2)cc(OC)c1OC (stereo not drawn)	-0.427	nt	-1.9	1	0.8	22.0
O=C(NCc1cccs1)C1CCN(S(=O)(=O)c2cccs2)CC1	0.0717	0.873	nt	nt	nt	nt
O=C(COc1cccc(Cl)c1)Nc1nc(-c2ccc(S(=O)(=O)N3CCOCC3)cc2)cs1	nt	-0.333	nt	nt	nt	nt
CCn1c(SCC(=O)Nc2oc(-c3ccccc3)c(-c3ccccc3)c2C#N)nnc1-c1cc(OC)cc(OC)c1	nt	-0.387	58.6*	0.4	0	100.0*
O=C(CSc1nc2c(c(=O)n1-c1ccccc1)SCC2)N1CCN(c2ccccc2)CC1	-1.04	0.146	82.5*	0.2	0.4	63.0*
CC1=C(C(=O)NCc2ccccn2)C2(CCC(C)CC2)OC1=O (stereo not drawn)	-0.341	nt	76.7*	0.2	0.9	11.9
COc1cccc(OCc2nnc(SCC(=O)OCc3ccccc3)o2)c1	0.386	-0.191	76.4*	0.2	0.4	62.5*
COc1ccc(C(=O)N(Cc2ccco2)Cc2cc3cc(C)ccc3[nH]c2=O)cc1OC	1.55	1.66	nt	nt	nt	nt
O=C(c1ccco1)N1CCN(CC2CC3C=CC2C3)CC1 (stereo not drawn)	-0.0357	-0.59	10.4	0.9	1.1	-6.6
Clc1ccc(-c2nnc3sc(-c4ccccn4)nn23)cc1	-0.118	-0.199	-7.4	1.1	1	2.5
COc1cc(CN2CCN(c3ccc(C)cc3)CC2)cc([N+](=O)[O-])c1O	nt	0.0219	1.2	1	0.9	9.3
O=S(=O)(c1ccc(Br)s1)N1CCN(Cc2ccc3c(c2)OCO3)CC1	nt	1.23	89.2*	0.1	0	96.6*
NC(=O)c1cccc(-c2cc(Nc3ccc(OC(F)(F)F)cc3)ncn2)c1	nt	-0.407	nt	nt	nt	nt
SMILES	D1 allo mod	DAT uptake mod	CYP2C19 inh	CYP2C19 act	CYP2C9 activ	CYP2C9 inh
Clc1ccc(CSc2nnc(-c3cccnc3)n2Cc2ccco2)c(Cl)c1	0.712	0.592	75.4*	0.2	0.4	62.1*
COC(=O)[C@@]1(Cc2ccc(OC)cc2)[C@H]2c3cc(C(=O)N4CCCC4)n(CCc4c[nH]c5ccc(O)cc45)c3C[C@H]2CN1C(=O)c1ccccc1	nt	0.292	nt	nt	nt	nt
CCn1c(SCC(=O)c2cc(OC)ccc2OC)nnc1C1CC1	nt	1.83	93.9*	0.1	1	-2.7
Cc1ccc(CCNC(=O)C2CCCN(S(=O)(=O)c3c(C)noc3C)C2)cc1 (stereo not drawn)	0.76	0.00567	13.6	0.9	0.6	43.4
COc1ccc(/C=N/NC(=O)C2CCN(c3ncc(C(F)(F)F)cc3Cl)CC2)cc1	nt	1.08	1.5	1	0.9	11.5
O=C(CCCCn1c(=O)c2ccccc2n(Cc2ccc(F)cc2)c1=O)NCc1ccco1	nt	0.285	81.4*	0.2	0.2	84.9*
Cn1c(=O)oc2cc(S(=O)(=O)NC(Cc3ccccc3)C(=O)N3CCCCC3)ccc21 (stereo not drawn)	nt	0.639	40.4	0.6	0.9	13.2
CC12CC(c3ccccc3O1)N(C(=O)c1ccc(Br)o1)C(=O)N2c1ccccc1 (stereo not drawn)	nt	0.016	31.4	0.7	0.4	61.9*
COc1ccc(NS(=O)(=O)c2ccc3oc(SC4CCOC4=O)nc3c2)cc1 (stereo not drawn)	nt	0.0658	97.2*	0	0	100.3*

High-throughput results (PubChem)
